# According to PubChem BioAssay (NCATS):
# Values without a mark were called inactive. Records with an inconclusive call do not appear. A call without a number means that no potency is given here. The source made the active and inactive calls. Unless noted, the call rests on the fitted dose curve; in most records, active means well fitted curve in the direction sought with a large enough effect; inconclusive means small, poorly fitted or top-dose-only effect, or another doubt; inactive means no such curve, though single readings can be large; an effect the other way counts as inactive or inconclusive.
# Tests used:
# [1] = target: Lysosomal acid glucosylceramidase (Homo sapiens) (UniProt P04062); assay: Glucocerebrosidase-p2 (AID 348; in the data active means potency below about 10 µM; further: potency means the concentration at half of the fitted maximal effect); conditions: purified GBA, blue fluorogenic substrate, 40 min
# Chain of Lysosomal acid glucosylceramidase (Homo sapiens) (P04062 whole entry, looked up): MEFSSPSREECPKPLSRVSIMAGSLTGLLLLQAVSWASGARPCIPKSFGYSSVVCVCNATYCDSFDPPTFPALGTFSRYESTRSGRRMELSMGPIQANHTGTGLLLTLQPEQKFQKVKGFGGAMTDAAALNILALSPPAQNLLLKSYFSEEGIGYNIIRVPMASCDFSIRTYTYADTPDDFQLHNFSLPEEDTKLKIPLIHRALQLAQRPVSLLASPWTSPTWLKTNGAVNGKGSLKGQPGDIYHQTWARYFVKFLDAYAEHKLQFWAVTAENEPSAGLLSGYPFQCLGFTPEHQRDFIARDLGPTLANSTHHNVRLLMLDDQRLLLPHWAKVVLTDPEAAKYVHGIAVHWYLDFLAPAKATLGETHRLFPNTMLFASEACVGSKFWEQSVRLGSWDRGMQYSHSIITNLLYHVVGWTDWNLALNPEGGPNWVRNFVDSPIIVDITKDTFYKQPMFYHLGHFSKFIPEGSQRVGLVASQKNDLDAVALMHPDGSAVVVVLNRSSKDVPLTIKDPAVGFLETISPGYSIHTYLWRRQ
# Procedure, shortened: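 Compounds titrated from 0.6 nM upwards against 0.2 nM enzyme in pH 5.9 citric acid/KH2PO4, taurocholate, tween-20; blue fluorogenic substrate 80 uM, 40 min room temperature, stopped and read Ex 365/Em 440 for AC50.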
# [2] = AP1 Signaling Pathway (AID 357; active means well fitted curve in either direction with a large enough effect, not every such curve was filed as active); conditions: ME-180 AP-1-bla reporter, EGF-induced, beta-lactamase ratio, 5 h; at 7.69 µM (top of the series) unless noted
# Procedure, shortened: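 AP-1-bla ME-180 cells with beta-lactamase reporter under AP-1 response element, stimulated with EC50 EGF; compounds titrated, 5 hours at 37 degrees Celsius. CCF4 read at 460/530 nm ratio; positive and negative modulators judged by AC50.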
# [3] = NFAT Signaling Pathway (AID 444; active means well fitted curve in either direction with a large enough effect, not every such curve was filed as active;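 further: carbachol stimulus at about its EC50 of 1 µM final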); conditions: Jurkat NFAT-bla M1, carbachol, beta-lactamase ratio, 5 h; at 7.69 µM (top of the series) unless noted
# Procedure, shortened: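 Jurkat cells with NFAT-driven β-lactamase reporter and co-expressed M1 receptor, stimulated with carbachol (final 1 uM, ~EC50), compound titration, 5 h at 37 °C. CCF4 loaded 1 h at RT; 460/530 nm ratio gave %activity and AC50.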
# [4] = Stat Signaling Pathway (AID 446; active means well fitted curve in either direction with a large enough effect, not every such curve was filed as active;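 further: ME-180 cervical cancer cells given 40 pM IL-6 alongside compound; SIE-controlled beta-lactamase reporter measured as 460/530 nm FRET emission ratio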); conditions: ME-180 SIE beta-lactamase reporter, IL-6 stimulated, 5 h; series mostly up to 7.69 µM
# Procedure, shortened: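 IL-6/STAT signaling read in ME-180 cells via an SIE beta-lactamase reporter. Stimulus was 40 pM IL-6 (its AC50) for 5 hrs, so both activation and inhibition register.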
# [5] = target: Glucocorticoid receptor (Homo sapiens) (UniProt P04150); assay: GR-GFP Redistribution (AID 450;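 active means compounds whose dose series gives a full or clear partial fitted curve of increased nuclear translocation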; further: potency means the concentration at half of the fitted maximal effect); conditions: U2OS GR-GFP nuclear translocation, laser cytometry, 2 h
# Chain of Glucocorticoid receptor (Homo sapiens) (P04150 whole entry, looked up, the tested form may be a part): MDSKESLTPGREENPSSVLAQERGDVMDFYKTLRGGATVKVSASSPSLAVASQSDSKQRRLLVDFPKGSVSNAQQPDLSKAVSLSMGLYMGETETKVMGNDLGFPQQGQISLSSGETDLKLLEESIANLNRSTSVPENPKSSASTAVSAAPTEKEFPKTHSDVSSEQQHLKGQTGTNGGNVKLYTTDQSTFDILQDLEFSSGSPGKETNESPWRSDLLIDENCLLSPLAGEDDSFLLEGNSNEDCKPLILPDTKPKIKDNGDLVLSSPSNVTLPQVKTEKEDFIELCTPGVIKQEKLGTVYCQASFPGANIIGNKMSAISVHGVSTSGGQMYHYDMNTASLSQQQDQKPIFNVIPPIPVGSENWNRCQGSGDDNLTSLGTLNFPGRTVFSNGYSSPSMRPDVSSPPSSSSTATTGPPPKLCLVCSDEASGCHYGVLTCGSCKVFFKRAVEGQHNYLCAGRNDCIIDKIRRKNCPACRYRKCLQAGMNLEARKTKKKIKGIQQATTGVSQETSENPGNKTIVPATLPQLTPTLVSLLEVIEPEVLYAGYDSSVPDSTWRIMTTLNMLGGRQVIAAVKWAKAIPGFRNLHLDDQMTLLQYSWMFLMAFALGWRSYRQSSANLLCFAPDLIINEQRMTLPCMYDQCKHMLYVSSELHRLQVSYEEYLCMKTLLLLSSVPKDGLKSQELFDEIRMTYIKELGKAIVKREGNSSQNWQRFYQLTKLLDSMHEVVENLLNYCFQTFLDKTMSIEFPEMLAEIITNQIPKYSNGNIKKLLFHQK
# [6] = target: Glucocorticoid receptor (Homo sapiens) (UniProt P04150); assay: GR-EFC Redistribution (AID 451; calls by dose curve; further: potency means the concentration at half of the fitted maximal effect); conditions: CHO-K1 GR-EFC translocation, beta-gal luminescence, 2 h
# Procedure, shortened: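 CHO-K1 cells expressing nuclear EA and GR-ED fragments of b-gal; compounds titrated up to 46 uM final, 2 h at 37 C. GR nuclear translocation read as complemented b-gal luminescence after 1 h RT detection.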
# [7] = target: Mitogen-activated protein kinase 10 (Mus musculus) (UniProt Q61831); assay: JNK3 AlphaScreen Assay (AID 530; active means well fitted curve in either direction with a large enough effect, not every such curve was filed as active;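 further: kinase came from lysate of stimulated human HepG2 cells; signal reports phosphorylation of biotinylated GST-cJun 1-79 at Ser73 with 10 µM ATP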); conditions: JNK3 lysate, c-Jun phosphorylation; series mostly up to 57.1 µM
# Procedure, shortened: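 qHTS format: compounds tested as titrations against IL-1beta/TNF-alpha-activated HepG2 lysate JNK3 with biotin-GST-cJun substrate and 10 uM ATP at room temperature. Loss of anti-phospho-cJun AlphaScreen signal indicates inhibition.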
# [8] = target: 3',5'-cyclic-AMP phosphodiesterase 4B (Homo sapiens) (UniProt Q07343); assay: qHTS Assay for Inhibitors of PDE-IV (AID 607; active means well fitted activation curve with a large enough effect in the main read-out, with a control signal flat, not every such curve was filed as active); conditions: HEK293 ACTOne CNG channel cells, membrane potential fluorescence; series mostly up to 22.9 µM
# Chain of 3',5'-cyclic-AMP phosphodiesterase 4B (Homo sapiens) (Q07343 whole entry, looked up): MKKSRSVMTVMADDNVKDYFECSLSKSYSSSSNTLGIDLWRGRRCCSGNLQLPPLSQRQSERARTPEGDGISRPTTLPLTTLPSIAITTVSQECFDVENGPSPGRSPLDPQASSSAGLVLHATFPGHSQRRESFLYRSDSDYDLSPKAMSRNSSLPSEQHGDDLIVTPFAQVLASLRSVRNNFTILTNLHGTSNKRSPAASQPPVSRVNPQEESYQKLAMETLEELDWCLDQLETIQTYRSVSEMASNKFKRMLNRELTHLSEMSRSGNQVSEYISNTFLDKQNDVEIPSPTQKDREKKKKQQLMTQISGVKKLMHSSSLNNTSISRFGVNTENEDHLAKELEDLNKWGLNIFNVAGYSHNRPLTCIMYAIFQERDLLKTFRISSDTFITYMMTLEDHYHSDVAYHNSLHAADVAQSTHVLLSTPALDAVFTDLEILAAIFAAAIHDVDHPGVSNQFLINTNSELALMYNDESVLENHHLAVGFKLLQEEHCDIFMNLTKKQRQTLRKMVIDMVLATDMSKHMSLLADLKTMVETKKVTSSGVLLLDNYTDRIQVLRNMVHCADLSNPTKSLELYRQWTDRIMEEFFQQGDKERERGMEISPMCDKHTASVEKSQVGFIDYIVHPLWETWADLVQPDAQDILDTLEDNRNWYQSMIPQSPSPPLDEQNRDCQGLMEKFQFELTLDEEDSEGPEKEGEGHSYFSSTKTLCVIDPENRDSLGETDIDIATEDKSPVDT
# Procedure, shortened: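 Live HEK293 cells with a modified cyclic nucleotide-gated (CNG) channel report intracellular cAMP via membrane-potential dye fluorescence (ex 535/em 590 nm). Endogenous PDE-IV was targeted. Compounds were tested at up to 22.9 uM final; RO 20-1724 100 uM served as control.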
# [9] = target: Dual specificity protein kinase CLK4 (Homo sapiens) (UniProt Q9HAZ1); assay: qHTS Assay for Inhibitors of CDC-like Kinase 4 (Kinase-Glo Assay) (AID 1770); conditions: recombinant Clk4, Kinase-Glo ATP depletion luminescence; series mostly up to 66.7 µM; further: nearly all actives have a fitted effect of over 65% in size
# Chain of Dual specificity protein kinase CLK4 (Homo sapiens) (Q9HAZ1 whole entry, looked up): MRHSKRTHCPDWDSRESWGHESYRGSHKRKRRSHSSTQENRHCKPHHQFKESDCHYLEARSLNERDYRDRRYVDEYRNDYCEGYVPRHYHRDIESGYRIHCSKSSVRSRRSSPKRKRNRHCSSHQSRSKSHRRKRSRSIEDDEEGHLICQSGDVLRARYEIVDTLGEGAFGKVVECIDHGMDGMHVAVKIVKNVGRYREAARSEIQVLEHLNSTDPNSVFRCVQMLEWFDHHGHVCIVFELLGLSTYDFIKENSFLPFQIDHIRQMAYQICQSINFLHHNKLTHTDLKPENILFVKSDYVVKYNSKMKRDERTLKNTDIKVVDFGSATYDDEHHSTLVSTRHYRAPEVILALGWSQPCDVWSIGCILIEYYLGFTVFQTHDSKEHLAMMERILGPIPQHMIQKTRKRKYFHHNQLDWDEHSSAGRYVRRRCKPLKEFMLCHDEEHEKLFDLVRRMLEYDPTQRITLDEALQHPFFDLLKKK
# Procedure, shortened: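 25 nM Clk4 with 100 uM RS repeat peptide and 1 uM ATP (final) in Tris pH7.5, 10 mM MgCl2, 4.5 h at room temperature. Remaining ATP measured by Kinase-Glo luciferase luminescence.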
# [10] = target: Dual specificity protein kinase CLK4 (Homo sapiens) (UniProt Q9HAZ1); assay: qHTS Assay for Inhibitors of CDC-like Kinase 4 (ADP-Glo Assay) (AID 1771); conditions: recombinant CLK4, ADP-Glo luminescence; series mostly up to 80 µM; further: nearly all actives have a fitted effect of over 70% in size
# Procedure, shortened: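 Clk4 (25 nM) was incubated 1 hr at room temperature with 100 uM RS repeat peptide and 1 uM ATP in buffer with 2 mM MgCl2, 0.5 mM EGTA, 2.5 mM DTT. ADP formed was quantified by ADP-Glo luminescence.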
# [11] = target: Dual specificity protein kinase CLK4 (Homo sapiens) (UniProt Q9HAZ1); assay: qHTS Assay for Inhibitors of CDC-like Kinase 4 (ADP-FP Assay) (AID 1795); conditions: Transcreener ADP fluorescence polarization; series mostly up to 50 µM;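 further: recombinant human CLK4 phosphorylating RS repeat peptide at 1 µM ATP; nearly all actives have a fitted effect of over 60% in size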
# Procedure, shortened: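 Recombinant Clk4 (6.25 nM) phosphorylated 100 uM RS repeat peptide with 1 uM ATP in 25 mM Tris pH 7.5, 10 mM MgCl2, 0.5 mM EGTA, 2.5 mM DTT, 0.01% Triton X-100 for 1 h. ADP was detected by Transcreener ADP2 competitive fluorescence polarization after 30 min at room temperature.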
# [12] = target: Ubiquitin carboxyl-terminal hydrolase 1 (Homo sapiens) (UniProt O94782); assay: Inhibitors of USP1/UAF1: Pilot qHTS (AID 504865); conditions: purified USP1/UAF1, Ub-rhodamine cleavage fluorescence; series mostly up to 54.9 µM;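 further: rhodamine fluorescence freed from ubiquitin-rhodamine substrate followed over time; top concentration of the series differs between compounds; nearly all actives have a fitted effect of over 35% in size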
# Chain of Ubiquitin carboxyl-terminal hydrolase 1 (Homo sapiens) (O94782 whole entry, looked up): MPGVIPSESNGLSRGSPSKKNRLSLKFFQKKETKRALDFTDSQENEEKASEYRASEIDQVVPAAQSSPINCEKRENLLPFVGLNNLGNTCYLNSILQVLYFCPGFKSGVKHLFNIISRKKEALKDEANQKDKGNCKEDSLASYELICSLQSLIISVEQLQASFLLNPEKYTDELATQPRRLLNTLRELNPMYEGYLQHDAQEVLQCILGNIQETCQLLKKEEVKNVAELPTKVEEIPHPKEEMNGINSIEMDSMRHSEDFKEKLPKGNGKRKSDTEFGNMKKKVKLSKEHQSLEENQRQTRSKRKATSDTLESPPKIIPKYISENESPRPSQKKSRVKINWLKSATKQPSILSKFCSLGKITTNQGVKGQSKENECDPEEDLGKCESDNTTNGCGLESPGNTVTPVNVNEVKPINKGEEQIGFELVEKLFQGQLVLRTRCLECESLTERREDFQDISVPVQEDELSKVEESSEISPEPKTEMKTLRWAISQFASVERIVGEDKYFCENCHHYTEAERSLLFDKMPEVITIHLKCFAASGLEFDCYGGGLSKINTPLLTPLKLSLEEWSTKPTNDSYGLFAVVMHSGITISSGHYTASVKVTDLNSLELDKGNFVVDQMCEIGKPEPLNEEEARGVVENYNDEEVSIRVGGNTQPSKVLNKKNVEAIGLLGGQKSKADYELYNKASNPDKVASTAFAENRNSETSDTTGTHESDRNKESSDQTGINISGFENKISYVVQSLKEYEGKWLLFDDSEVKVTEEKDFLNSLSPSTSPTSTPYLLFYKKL
# Procedure, shortened: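 USP1/UAF1 complex at 1 nM preincubated 15 min at room temperature with compound, then Ub-Rho substrate added at 150 nM final. Fluorescence (480/540 nm) read kinetically in 50 mM HEPES pH 7.8, 0.5 mM EDTA, 1 mM TCEP, 0.1 mg/ml BSA, 0.01% Tween-20.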
# [13] = target: Cytochrome P450 1A2 (Homo sapiens) (UniProt P05177); assay: p450-cyp1a2 (AID 410; calls by dose curve; further: potency means the concentration at half of the fitted maximal effect); conditions: recombinant CYP1A2, luciferin-ME demethylation, luminescence; series mostly up to 57 µM
# Chain of Cytochrome P450 1A2 (Homo sapiens) (P05177 whole entry, looked up): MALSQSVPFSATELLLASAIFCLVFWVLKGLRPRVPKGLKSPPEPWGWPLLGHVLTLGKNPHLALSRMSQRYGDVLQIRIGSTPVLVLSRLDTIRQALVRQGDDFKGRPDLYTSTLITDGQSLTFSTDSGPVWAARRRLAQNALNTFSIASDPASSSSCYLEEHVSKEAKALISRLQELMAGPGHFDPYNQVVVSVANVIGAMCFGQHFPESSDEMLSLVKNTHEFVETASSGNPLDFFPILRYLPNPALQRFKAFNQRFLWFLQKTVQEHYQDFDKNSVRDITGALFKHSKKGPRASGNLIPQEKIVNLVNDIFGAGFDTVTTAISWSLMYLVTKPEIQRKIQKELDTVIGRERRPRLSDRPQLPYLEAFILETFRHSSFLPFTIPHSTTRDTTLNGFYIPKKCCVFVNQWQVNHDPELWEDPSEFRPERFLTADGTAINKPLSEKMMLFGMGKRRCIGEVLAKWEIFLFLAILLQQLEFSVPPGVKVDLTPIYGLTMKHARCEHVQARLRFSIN
# Procedure, shortened: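 Human CYP1A2 (20nM) demethylated Luciferin-ME at its Km (100uM) in 100mM KPO4. After 10 min compound preincubation, NADPH regeneration ran the reaction 60 min at room temperature. Luciferin was read by luminescence, normalized to 57 uM furafylline.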
# [14] = target: Cytochrome P450 2C9 (Homo sapiens) (UniProt P11712); assay: qHTS Assay for Inhibitors and Substrates of Cytochrome P450 2C9 (AID 883); conditions: recombinant CYP2C9, luciferin-H luminescence, 60 min; series mostly up to 57.1 µM; further: potency means the concentration at half of the fitted maximal effect; nearly all actives have a fitted effect of over 60% in size
# Chain of Cytochrome P450 2C9 (Homo sapiens) (P11712 whole entry, looked up): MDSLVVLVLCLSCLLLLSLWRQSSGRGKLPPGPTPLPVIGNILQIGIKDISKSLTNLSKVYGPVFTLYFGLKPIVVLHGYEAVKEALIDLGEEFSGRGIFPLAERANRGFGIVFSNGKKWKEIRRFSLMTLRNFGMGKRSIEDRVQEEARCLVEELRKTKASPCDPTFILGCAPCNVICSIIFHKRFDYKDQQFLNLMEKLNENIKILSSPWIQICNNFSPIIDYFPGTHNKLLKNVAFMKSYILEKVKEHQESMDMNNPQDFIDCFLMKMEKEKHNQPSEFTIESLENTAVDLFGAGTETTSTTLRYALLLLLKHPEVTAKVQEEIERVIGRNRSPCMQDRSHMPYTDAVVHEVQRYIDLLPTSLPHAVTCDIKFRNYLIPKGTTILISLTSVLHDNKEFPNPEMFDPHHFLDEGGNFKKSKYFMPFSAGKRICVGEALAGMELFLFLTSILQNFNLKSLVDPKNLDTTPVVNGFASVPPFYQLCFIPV
# Procedure, shortened: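 Human CYP2C9 (10nM) with Luciferin-H at 100uM (its KM) in 25mM KPO4; compound preincubated 10 min at 37C, then NADPH regeneration for 60 min at 37C. Luciferin read by luminescence after detection reagent; normalized to 57uM sulphaphenazole as full inhibition.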
# [15] = target: Cytochrome P450 3A4 (Homo sapiens) (UniProt P08684); assay: qHTS Assay for Activators of Cytochrome P450 3A4 (AID 885); conditions: recombinant CYP3A4, Luciferin-PPXE luminescence, 60 min; series mostly up to 57.1 µM; further: nearly all actives have a fitted effect of over 65% in size
# Chain of Cytochrome P450 3A4 (Homo sapiens) (P08684 whole entry, looked up): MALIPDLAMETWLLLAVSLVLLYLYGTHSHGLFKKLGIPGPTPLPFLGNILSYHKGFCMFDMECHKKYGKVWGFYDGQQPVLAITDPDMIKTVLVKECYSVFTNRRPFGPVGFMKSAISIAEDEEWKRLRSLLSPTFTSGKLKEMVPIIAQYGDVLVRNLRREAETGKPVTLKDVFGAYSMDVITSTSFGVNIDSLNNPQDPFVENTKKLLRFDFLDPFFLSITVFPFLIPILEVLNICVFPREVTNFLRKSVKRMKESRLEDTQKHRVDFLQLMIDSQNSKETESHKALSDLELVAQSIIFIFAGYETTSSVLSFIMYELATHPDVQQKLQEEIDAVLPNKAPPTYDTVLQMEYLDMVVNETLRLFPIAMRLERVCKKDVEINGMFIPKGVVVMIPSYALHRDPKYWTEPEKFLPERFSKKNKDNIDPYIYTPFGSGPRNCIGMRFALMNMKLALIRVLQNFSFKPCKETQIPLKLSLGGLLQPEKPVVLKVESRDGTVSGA
# Procedure, shortened: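 Quantitative HTS format: compounds preincubated with 20nM human CYP3A4 and Luciferin-PPXE substrate at KM, reaction started by NADPH regeneration, stopped after 60 min, luciferase luminescence read 20 min later.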
# [16] = qHTS Assay for Identification of Small Molecule Agonists for Hypoxia Response Element Signaling Pathway (AID 914; active means well fitted activation curve with a large enough effect in the signal ratio, with a control signal flat, not every such curve was filed as active; the % refers to the signal ratio; further: potency means the concentration at half of the fitted maximal effect); conditions: ME-180 (cervical carcinoma) HRE-bla reporter, beta-lactamase ratio, CoCl2, 17 h; activation: stronger effect = higher value
# Procedure, shortened: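 HRE-bla ME-180 assay for agonist-like enhancement of an EC50 CoCl2 stimulus: 17 h at 37 degrees Celsius, CCF4 for 2.5 h, ratiometric 460/530 nm signal converted to %Activity and fitted to AC50.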
Compound,Potency [1] [µM],"activity change, negative = inhibition [2] [%]","activity change, negative = inhibition [3] [%]",outcome [4],Potency [5] [µM],Potency [6] [µM],Potency [7],Potency [8],Potency [9],Potency [10],Potency [11],Potency [12],Potency [13],Potency [14],outcome [15],Potency [16]
CN(C)C(=O)c1ccc(-c2nc(N3CCOCC3)c3ccccc3n2)cc1,> 11.4,0.443,21.6,inactive,> 46,> 46,inactive,inactive,inactive,inactive,inactive,inactive,,,,
COCCn1c(=O)c(-c2cccs2)nc2cnc(Oc3ccccc3)nc21,> 11.4,16.7,,,> 9.22,> 46,,inactive,inactive,inactive,inactive,inactive,2 µM (active),3.98 µM (active),inactive,3.16 µM (active)
N#CCCn1c(=O)c(-c2cccc(C#N)c2)nc2cnc(Oc3cccc(Cl)c3)nc21,> 11.4,-14.2,-6.45,inactive,> 9.22,> 46,inactive,inactive,inactive,inactive,inactive,inactive,inactive,,,
